Data: the supplement of paper PMC11732987, “Enantioselective OTUD7B fragment discovery through chemoproteomics screening and high-throughput optimisation” (Communications Chemistry, 2025)

Tests used:
Assay in all cases: log2 ratio of Biotin-Ahx-Ub-VS probe labelling (fragment/DMSO); higher = less target engagement (more negative = stronger competition), active = hit call of the paper (q ≤ 0.05, log2 ratio ≤ -1)
Conditions in all cases: compound concentration: 200 uM; treatment time: 3 h
USP9X = USP9X (UniProt Q93008)
In short: (§1)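 Using Biotin-Ahx-Ub-VS at 0.5 µM final for 1 h, DUBs were labelled in HEK293T lysate (495 µg per sample) that had first been treated in triplicate with fragment at 200 µM or vehicle for 3 h. NeutrAvidin enrichment, LysC and trypsin digestion and diaPASEF LC-MS/MS followed. Spectronaut label-free quantities were global-median-normalised. Values are average log2 fragment/vehicle ratios by unpaired t-test, using proteins with ≥2 unique peptides.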

UniProt O00487 = molecular target: UniProt O00487
Chain of UniProt O00487 (O00487 whole entry): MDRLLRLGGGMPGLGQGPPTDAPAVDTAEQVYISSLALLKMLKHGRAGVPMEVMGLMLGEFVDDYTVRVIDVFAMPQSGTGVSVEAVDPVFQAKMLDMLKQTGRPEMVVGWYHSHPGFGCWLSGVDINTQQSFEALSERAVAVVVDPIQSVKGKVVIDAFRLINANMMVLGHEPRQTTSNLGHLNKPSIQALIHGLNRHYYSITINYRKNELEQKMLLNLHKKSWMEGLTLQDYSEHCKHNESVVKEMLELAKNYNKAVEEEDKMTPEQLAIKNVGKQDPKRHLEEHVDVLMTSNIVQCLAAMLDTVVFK
In short: as §1

UniProt O00507 = molecular target: UniProt O00507
Chain of UniProt O00507 (O00507 whole entry): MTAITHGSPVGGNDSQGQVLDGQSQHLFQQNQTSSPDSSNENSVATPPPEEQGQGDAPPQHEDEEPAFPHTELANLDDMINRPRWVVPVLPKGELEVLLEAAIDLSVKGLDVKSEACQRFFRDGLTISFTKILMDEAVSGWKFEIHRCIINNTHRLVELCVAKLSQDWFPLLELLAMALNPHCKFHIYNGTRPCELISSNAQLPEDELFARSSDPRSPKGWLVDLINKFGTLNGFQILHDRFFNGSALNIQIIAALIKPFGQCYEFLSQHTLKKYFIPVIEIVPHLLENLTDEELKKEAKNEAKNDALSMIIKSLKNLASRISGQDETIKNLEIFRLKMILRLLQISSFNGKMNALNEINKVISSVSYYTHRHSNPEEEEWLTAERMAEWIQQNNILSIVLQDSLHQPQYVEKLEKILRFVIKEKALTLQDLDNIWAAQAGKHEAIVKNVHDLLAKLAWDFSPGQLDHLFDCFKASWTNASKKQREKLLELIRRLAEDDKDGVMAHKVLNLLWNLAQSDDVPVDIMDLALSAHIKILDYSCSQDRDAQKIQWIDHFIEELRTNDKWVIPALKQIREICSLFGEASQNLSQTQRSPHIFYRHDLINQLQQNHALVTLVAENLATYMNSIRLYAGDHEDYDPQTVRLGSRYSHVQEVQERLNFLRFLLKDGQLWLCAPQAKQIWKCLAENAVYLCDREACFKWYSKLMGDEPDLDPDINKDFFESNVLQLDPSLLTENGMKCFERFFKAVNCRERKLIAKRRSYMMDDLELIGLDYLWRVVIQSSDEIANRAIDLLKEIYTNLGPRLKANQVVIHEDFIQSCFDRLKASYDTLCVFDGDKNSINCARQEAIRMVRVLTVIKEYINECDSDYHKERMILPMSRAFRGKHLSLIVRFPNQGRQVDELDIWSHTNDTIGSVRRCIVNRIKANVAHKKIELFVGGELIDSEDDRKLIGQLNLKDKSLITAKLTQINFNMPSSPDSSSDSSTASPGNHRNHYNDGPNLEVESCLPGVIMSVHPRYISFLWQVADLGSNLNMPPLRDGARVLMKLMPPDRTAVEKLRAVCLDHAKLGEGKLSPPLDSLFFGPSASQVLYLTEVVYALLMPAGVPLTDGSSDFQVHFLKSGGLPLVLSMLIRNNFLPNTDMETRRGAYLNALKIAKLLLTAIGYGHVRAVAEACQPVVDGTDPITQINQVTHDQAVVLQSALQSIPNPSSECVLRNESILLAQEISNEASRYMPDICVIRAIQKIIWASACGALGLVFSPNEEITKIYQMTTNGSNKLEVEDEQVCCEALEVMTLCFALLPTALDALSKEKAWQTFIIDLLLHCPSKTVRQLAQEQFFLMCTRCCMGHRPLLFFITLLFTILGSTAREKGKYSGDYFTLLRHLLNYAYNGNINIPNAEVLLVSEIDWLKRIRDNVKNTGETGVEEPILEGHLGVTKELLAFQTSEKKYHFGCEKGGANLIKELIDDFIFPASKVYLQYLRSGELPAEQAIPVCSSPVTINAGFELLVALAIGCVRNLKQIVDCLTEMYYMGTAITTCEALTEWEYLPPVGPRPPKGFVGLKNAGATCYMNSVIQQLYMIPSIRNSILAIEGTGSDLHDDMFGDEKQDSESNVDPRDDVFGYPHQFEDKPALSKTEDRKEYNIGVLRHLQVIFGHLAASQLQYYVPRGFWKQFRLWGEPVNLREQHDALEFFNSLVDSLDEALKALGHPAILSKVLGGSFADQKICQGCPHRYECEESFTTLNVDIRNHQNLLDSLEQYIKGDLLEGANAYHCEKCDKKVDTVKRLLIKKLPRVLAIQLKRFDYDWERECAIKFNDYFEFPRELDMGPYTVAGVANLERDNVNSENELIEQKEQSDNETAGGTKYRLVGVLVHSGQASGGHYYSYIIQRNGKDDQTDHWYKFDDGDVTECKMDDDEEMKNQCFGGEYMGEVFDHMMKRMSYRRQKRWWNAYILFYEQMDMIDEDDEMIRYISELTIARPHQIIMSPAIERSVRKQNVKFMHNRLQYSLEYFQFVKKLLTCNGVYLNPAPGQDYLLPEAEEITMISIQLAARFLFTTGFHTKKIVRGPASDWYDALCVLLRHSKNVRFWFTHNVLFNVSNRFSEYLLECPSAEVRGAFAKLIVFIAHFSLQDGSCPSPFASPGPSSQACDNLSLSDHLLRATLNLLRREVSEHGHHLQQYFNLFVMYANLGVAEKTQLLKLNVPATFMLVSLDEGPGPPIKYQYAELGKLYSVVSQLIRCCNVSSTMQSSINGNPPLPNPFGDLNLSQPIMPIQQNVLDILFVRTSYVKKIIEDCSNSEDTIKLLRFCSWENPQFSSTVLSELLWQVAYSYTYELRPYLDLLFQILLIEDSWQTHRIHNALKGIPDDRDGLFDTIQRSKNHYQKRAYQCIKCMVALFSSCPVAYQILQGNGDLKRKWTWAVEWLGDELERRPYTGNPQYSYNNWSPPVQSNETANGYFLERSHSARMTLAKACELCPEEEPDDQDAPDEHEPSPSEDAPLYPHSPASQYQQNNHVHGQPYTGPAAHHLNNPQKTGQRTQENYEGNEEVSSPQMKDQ
In short: as §1

UniProt P51784 = molecular target: UniProt P51784
Chain of UniProt P51784 (P51784 whole entry): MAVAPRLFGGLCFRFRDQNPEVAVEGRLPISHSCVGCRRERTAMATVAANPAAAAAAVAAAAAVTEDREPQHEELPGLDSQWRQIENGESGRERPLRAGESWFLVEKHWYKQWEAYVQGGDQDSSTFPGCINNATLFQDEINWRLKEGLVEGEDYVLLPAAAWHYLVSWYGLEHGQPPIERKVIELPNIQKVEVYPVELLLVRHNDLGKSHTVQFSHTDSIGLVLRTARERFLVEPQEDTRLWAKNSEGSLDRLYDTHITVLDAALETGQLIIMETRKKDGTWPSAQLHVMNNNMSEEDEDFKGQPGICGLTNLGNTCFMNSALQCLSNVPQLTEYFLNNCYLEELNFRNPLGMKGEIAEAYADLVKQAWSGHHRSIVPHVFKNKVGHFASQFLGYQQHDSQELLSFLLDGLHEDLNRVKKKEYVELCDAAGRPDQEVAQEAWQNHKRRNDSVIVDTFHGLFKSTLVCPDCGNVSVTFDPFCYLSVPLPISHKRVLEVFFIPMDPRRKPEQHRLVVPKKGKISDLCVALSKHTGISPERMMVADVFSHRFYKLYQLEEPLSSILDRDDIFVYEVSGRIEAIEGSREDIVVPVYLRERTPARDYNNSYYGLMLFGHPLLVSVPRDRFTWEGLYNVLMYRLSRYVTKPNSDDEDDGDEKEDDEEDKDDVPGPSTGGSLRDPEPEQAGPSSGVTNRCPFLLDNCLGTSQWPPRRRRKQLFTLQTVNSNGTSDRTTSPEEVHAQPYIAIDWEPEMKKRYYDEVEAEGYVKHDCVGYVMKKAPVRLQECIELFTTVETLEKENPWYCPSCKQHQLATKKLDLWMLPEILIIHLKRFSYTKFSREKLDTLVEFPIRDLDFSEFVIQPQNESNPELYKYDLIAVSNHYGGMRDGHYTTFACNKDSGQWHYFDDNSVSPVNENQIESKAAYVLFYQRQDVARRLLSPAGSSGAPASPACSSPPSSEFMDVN
In short: as §1

UniProt Q5T2D3 = molecular target: T1, UniProt Q5T2D3
T1 sequence (whole entry): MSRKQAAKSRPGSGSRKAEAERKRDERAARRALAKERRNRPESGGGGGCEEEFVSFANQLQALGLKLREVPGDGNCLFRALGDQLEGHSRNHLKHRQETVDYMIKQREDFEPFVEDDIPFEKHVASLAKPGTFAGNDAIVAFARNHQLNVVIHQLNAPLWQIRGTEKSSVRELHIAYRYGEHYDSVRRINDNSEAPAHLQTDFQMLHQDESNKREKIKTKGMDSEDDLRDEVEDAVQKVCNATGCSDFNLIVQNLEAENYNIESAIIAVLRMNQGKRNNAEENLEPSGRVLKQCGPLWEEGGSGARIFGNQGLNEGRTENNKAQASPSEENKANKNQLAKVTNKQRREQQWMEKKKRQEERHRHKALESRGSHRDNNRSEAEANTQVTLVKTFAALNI
In short: as §1

UniProt Q8TE49 = molecular target: T2, UniProt Q8TE49
T2 sequence (whole entry): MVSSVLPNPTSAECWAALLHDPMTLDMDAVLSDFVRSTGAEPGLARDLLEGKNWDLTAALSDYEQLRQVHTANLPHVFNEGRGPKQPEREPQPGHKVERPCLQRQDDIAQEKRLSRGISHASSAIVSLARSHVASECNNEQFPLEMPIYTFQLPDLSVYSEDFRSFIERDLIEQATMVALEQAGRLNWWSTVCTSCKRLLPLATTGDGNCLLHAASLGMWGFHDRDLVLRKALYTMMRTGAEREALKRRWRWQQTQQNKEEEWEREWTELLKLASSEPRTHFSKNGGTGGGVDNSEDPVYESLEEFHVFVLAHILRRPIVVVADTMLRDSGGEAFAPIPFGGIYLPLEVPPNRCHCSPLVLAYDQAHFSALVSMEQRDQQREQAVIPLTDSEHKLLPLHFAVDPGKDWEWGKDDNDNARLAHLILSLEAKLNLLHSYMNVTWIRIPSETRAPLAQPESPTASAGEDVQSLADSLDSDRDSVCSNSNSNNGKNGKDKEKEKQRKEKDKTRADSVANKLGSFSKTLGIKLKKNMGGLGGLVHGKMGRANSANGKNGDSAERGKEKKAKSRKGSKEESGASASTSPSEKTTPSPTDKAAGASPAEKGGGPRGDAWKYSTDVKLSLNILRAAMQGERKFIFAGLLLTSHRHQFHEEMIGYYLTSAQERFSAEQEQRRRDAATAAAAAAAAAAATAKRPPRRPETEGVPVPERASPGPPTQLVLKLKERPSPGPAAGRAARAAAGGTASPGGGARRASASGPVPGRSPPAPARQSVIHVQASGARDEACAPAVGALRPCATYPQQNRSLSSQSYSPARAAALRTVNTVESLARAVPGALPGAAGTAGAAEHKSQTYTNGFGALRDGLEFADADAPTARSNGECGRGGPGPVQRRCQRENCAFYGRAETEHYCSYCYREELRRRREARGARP
In short: as §1

UniProt Q9P2H5 = molecular target: T3, UniProt Q9P2H5
T3 sequence (whole entry): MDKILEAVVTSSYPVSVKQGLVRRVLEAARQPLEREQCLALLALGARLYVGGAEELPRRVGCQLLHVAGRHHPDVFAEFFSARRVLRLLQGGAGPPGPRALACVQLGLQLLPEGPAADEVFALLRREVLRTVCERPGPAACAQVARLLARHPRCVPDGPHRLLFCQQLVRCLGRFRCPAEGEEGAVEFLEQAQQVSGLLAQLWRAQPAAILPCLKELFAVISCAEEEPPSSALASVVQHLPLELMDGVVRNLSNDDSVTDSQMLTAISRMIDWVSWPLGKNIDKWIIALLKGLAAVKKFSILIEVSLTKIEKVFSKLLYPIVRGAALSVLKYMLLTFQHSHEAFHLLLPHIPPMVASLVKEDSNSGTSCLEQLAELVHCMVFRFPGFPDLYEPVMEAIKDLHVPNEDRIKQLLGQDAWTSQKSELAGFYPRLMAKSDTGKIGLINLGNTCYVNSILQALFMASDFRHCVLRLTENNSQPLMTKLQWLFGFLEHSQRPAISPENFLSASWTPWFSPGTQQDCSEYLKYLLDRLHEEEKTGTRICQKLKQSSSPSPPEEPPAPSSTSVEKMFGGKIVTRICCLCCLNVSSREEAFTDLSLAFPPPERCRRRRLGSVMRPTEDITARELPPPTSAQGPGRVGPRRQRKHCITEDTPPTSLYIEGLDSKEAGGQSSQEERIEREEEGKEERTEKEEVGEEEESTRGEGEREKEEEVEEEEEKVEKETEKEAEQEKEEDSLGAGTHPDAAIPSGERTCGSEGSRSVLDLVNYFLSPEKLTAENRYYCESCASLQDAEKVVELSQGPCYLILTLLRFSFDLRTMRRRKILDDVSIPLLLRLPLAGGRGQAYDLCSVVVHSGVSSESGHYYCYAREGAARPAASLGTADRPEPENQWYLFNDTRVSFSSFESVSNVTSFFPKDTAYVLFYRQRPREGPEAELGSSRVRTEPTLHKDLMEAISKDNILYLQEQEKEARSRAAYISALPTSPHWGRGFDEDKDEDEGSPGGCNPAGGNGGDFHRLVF
In short: as §1

UniProt Q9UGI0 = molecular target: T4, UniProt Q9UGI0
T4 sequence (whole entry): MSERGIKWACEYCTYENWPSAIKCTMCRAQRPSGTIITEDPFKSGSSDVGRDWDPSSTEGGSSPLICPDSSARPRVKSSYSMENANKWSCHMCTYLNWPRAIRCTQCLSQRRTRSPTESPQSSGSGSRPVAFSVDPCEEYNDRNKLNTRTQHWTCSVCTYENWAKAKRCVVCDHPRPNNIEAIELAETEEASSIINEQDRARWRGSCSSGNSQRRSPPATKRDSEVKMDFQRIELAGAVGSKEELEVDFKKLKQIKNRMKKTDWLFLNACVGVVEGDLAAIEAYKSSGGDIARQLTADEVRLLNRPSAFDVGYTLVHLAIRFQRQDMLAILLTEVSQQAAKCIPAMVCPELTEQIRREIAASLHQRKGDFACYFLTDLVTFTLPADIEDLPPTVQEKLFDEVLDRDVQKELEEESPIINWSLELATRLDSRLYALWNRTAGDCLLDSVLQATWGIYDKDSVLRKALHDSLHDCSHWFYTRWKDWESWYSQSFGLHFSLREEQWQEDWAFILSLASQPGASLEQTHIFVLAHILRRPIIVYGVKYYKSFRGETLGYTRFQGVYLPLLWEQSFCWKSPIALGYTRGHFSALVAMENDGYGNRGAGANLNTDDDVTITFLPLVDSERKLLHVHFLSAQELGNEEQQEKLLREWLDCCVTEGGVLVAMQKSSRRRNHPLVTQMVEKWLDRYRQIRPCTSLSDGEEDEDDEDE
In short: as §1

YOD1 = molecular target: T5, YOD1 (UniProt Q5VVQ6)
T5 sequence (whole entry): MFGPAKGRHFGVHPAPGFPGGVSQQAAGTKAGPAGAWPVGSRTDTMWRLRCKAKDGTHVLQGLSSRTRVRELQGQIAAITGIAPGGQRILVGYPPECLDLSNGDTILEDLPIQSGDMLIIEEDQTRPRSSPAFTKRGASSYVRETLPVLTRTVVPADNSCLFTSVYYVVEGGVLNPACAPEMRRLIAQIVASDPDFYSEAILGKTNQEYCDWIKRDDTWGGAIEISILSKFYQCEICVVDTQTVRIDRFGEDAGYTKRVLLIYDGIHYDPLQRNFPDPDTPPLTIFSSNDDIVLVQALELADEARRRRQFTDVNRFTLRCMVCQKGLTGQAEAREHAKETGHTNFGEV
In short: as §1

Measured: log2 ratio of Biotin-Ahx-Ub-VS probe labelling

O=C(CCl)NC1(c2ccc3c(c2)OCCO3)CCCC1
inactive: USP9X -0.378 | UniProt O00487 -0.176 | UniProt O00507 -0.152 | UniProt P51784 -0.000106 | UniProt Q5T2D3 -0.339 | UniProt Q8TE49 -0.447 | UniProt Q9P2H5 -0.3 | UniProt Q9UGI0 -0.26 | YOD1 -0.199
